# Data as given in PubChem BioAssay (Tox21).
# “And” between values parts separate entries of the source, which are not always exact repeats. Identical values can stand only once. Results filed as inconclusive are left out. Entries that show only a call come without a potency. The source made the active and inactive calls. Unless noted, the call rests on the fitted dose curve; in most records, active means well fitted curve in the direction sought with a large enough effect in the repeat runs; inconclusive means weak or mixed curves; inactive means no such curve, though single readings can be large; an effect the other way counts as inactive or inconclusive.
# Columns and labels:
# [1] = qHTS assay for identifying genotoxic compounds that show differential cytotoxicity against isogenic chicken DT40 cell lines with known DNA damage response pathways - Rev3 mutant cell line (AID 743014); further: nearly all actives have a fitted effect of over 55% in size; further: potency means the concentration at half of the fitted maximal effect
# [2] = qHTS assay to identify small molecule antagonists of the androgen receptor (AR) signaling pathway - cell viability counter screen (AID 743033; further: nearly all actives have a fitted effect of over 45% in size; further: potency means the concentration at half of the fitted maximal effect)
# [3] = qHTS assay to identify small molecule antagonists of the androgen receptor (AR) signaling pathway using the MDA cell line - cell viability counter screen (AID 743041; further: nearly all actives have a fitted effect of over 45% in size; further: potency means the concentration at half of the fitted maximal effect)
# Summary of the method: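 Cytotoxicity counter screen: MDA-kb2 AR-luc cells, compound + R1881, 16 h, 37C, 0% CO2; CellTiter-Fluor added at 15.5 h, fluorescence read after 30 min.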
# [4] = qHTS assay for identifying genotoxic compounds that show differential cytotoxicity against isogenic chicken DT40 cell lines with known DNA damage response pathways - Rad54/Ku70 mutant cell line (AID 743015); further: nearly all actives have a fitted effect of over 60% in size; further: potency means the concentration at half of the fitted maximal effect
# [5] = biological target: Androgen receptor (Homo sapiens) (UniProt P10275); assay: qHTS assay to identify small molecule antagonists of the androgen receptor (AR) signaling pathway (AID 743035; active means well fitted inhibition curve with a large enough effect in the signal ratio in the repeat runs, not every such curve was filed as active; the % refers to the signal ratio; further: potency means the concentration at half of the fitted maximal effect)
# Summary of the method: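 In this cell-based reporter screen, compounds were tested in concentration series against R1881-activated HEK293 cells expressing beta-lactamase under UAS control; after 16 h at 37C, FRET substrate was added and fluorescence read 2 h later.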
# [6] = biological target: Androgen receptor (Homo sapiens) (UniProt P10275); assay: qHTS assay to identify small molecule agonists of the androgen receptor (AR) signaling pathway using the MDA cell line (AID 743040; further: nearly all actives have a fitted effect of over 20% in size)
# Summary of the method: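 Luciferase read-out, ONE-Glo, 30 min RT. Cells: MDA-kb2 AR-luc, MMTV promoter with AR and GR response elements. Compound exposure 16 h, 37C, 0% CO2, after 5 h pre-incubation. qHTS agonist mode.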
# [7] = biological target: Androgen receptor (Homo sapiens) (UniProt P10275); assay: qHTS assay to identify small molecule antagonists of the androgen receptor (AR) signaling pathway using the MDA cell line (AID 743042; further: nearly all actives have a fitted effect of over 55% in size; further: potency means the concentration at half of the fitted maximal effect)
# Summary of the method: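 MDA-kb2 breast carcinoma cells carrying MMTV-luciferase (AR/GR responsive) were co-treated with compounds and the agonist R1881 for 16 h at 37C. Inhibition read as ONE-Glo luminescence; CellTiter-Fluor fluorescence measured in parallel for cytotoxicity.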
# [8] = biological target: Androgen receptor (Homo sapiens) (UniProt P10275); assay: qHTS assay to identify small molecule agonists of the androgen receptor (AR) signaling pathway (AID 743036; active means well fitted activation curve with a large enough effect in the signal ratio in the repeat runs, with a control signal flat, not every such curve was filed as active; the % refers to the signal ratio)
# Summary of the method: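 Screening used 2,000 AR-bla HEK293 cells per well, treated 16 h at 37C with test compounds in DMSO alongside positive and DMSO-only controls; beta-lactamase activity was then read by LiveBLAzer B/G FRET fluorescence after 2 h at room temperature.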
# [9] = qHTS assay for identifying genotoxic compounds that show differential cytotoxicity against isogenic chicken DT40 cell lines with known DNA damage response pathways - wild type cell line (AID 743012); further: potency means the concentration at half of the fitted maximal effect; nearly all actives have a fitted effect of over 60% in size
# Summary of the method: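 300 wt DT40 cells/well; cpd (DMSO) pintool-transferred after ~0.5 h at 37 C/5% CO2; 40 h incubation; CellTiter-Glo added, 30 min RT; luminescence read.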
# Androgen receptor (Homo sapiens), sequence (P10275 whole entry, looked up): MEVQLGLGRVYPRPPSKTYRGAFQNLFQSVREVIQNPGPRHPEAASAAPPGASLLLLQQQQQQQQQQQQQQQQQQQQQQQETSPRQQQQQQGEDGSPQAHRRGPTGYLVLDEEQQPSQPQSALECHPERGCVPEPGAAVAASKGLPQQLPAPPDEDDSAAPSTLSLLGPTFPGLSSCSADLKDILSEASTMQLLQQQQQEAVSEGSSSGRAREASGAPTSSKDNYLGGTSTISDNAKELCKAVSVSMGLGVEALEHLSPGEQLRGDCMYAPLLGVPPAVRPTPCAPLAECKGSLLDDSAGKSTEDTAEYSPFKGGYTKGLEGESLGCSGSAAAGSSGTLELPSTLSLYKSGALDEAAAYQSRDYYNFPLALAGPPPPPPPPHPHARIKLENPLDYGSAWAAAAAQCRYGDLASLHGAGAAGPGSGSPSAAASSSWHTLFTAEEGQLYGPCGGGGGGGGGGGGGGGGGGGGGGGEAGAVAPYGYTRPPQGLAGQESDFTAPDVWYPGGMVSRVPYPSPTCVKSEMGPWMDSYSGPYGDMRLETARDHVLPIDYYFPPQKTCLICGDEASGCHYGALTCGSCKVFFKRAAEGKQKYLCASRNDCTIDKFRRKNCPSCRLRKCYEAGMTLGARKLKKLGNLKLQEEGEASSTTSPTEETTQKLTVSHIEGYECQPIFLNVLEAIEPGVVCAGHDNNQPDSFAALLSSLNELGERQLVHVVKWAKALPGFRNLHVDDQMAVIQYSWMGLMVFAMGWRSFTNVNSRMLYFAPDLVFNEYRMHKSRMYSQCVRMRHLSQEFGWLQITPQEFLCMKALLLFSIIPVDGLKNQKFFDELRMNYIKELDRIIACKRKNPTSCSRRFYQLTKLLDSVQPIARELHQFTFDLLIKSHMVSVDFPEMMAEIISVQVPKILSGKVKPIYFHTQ
structure (smiles),measurement,setting,value
C[C@]12CC[C@H]3[C@@H](CCC4=CC(=O)CC[C@@]43C)[C@@H]1CC[C@@H]2O,Potency,[1],30.4 µM (active)
same,Potency,[2],inactive
same,Potency,[3],inactive
Clc1ccc(COC(Cn2ccnc2)c2ccc(Cl)cc2Cl)cc1 (stereo not given),Potency,[1],16.8 µM (active) and 12.8 µM (active) and 9.65 µM (active)
same,Potency,[4],10.6 µM (active) and 16.1 µM (active) and 10.8 µM (active)
same,Potency,[2],40.7 µM (active) and 38.7 µM (active)
ClC(Cl)=C(Cl)Cl,Potency,[1],inactive
same,Potency,[4],inactive
same,Potency,[2],inactive
same,Potency,[3],inactive
CS(=O)(=O)c1ccc(C(=O)C2C(=O)CCCC2=O)c([N+](=O)[O-])c1,Potency,[1],44 µM (active)
same,Potency,[4],45.6 µM (active)
same,Potency,[2],inactive
same,Potency,[3],inactive
CCCCCCCCCBr,Potency,[1],inactive
same,Potency,[4],inactive
same,Potency,[2],inactive
same,Potency,[3],inactive
CC(=O)/C=C/c1ccc2c(c1)OCO2,Potency,[1],68.9 µM (active)
same,Potency,[4],61.4 µM (active)
same,Potency,[2],inactive
same,Potency,[5],12.4 µM (active)
same,Potency,[6],inactive
same,Potency,[3],inactive
same,Potency,[7],61.4 µM (active)
CC(=O)Nc1ccc2c(c1)Cc1ccccc1-2,Potency,[4],62.1 µM (active)
same,Potency,[2],inactive
CC(C)(C)C(O)/C(=C\c1ccc(Cl)cc1Cl)n1cncn1 (stereo not given),Potency,[1],18.6 µM (active)
same,Potency,[3],inactive
CCOCCOC(C)=O,Potency,[1],inactive
same,Potency,[4],inactive
same,Potency,[2],inactive
same,Potency,[3],inactive
O=[N+]([O-])O.O=[N+]([O-])O.[Cd],Potency,[1],27.3 µM (active)
same,Potency,[4],61.1 µM (active)
same,Potency,[3],inactive
CCCCCCCCCCCCCCC(Br)C(=O)O (stereo not given),Potency,[1],24.3 µM (active)
same,Potency,[2],inactive
same,Potency,[3],inactive
O=C(CCl)C(Cl)Cl,Potency,[1],0.692 µM (active)
same,Potency,[4],4.9 µM (active)
same,Potency,[2],6.22 µM (active)
O=c1oc2ccccc2c(O)c1Cc1c(O)c2ccccc2oc1=O,Potency,[1],inactive
same,Potency,[4],inactive
same,Potency,[2],inactive
same,Potency,[5],inactive
same,Potency,[8],inactive
same,Potency,[6],inactive
same,Potency,[3],inactive
same,Potency,[7],inactive
Oc1ccc(C(=C(Cl)Cl)c2ccc(O)cc2)cc1,Potency,[1],inactive
same,Potency,[4],inactive
same,Potency,[2],inactive
same,Potency,[3],inactive
COc1ccc(N)cc1N,Potency,[1],3.98 µM (active) and 5.87 µM (active)
same,Potency,[4],9.99 µM (active) and 7.38 µM (active)
same,Potency,[2],16 µM (active) and 18.7 µM (active)
same,Potency,[3],inactive
CCN(CC)C(=S)[S-].CCN(CC)C(=S)[S-].[Zn+2],Potency,[1],1.08 µM (active)
same,Potency,[4],1.08 µM (active)
same,Potency,[2],0.344 µM (active)
same,Potency,[3],0.96 µM (active)
CCOP(=S)(OCC)OC(Cl)C(Cl)(Cl)Cl (stereo not given),Potency,[1],inactive
same,Potency,[4],inactive
same,Potency,[2],inactive
same,Potency,[3],inactive
BrCBr,Potency,[2],inactive
same,Potency,[3],inactive
CC(=O)[O-].CC(=O)[O-].O.O.[Cd+2],Potency,[1],67.6 µM (active)
same,Potency,[4],60.3 µM (active)
same,Potency,[2],24.2 µM (active)
same,Potency,[3],inactive
N#CC(Cl)Cl,Potency,[1],59.5 µM (active)
same,Potency,[3],inactive
same,Potency,[7],inactive
CCCCCCCCc1ccc(O)cc1,Potency,[9],21.8 µM (active)
same,Potency,[4],25.2 µM (active)
same,Potency,[8],inactive
same,Potency,[6],inactive
same,Potency,[7],inactive
ClC1=C(Cl)[C@]2(Cl)[C@@H]3[C@@H]4C[C@@H]([C@H]5O[C@@H]45)[C@@H]3[C@@]1(Cl)C2(Cl)Cl,Potency,[1],14.5 µM (active)
same,Potency,[4],25.8 µM (active)
Nc1ccccc1C(=O)Oc1ccc2ccccc2c1,Potency,[2],inactive
same,Potency,[8],inactive
same,Potency,[3],inactive
same,Potency,[7],inactive
Oc1ccc(C2(c3ccc(O)cc3)CCCCC2)cc1,Potency,[1],65 µM (active)
same,Potency,[4],57.9 µM (active)
c1ccc2c(c1)OCC(C1=NCCN1)O2 (stereo not given),Potency,[1],7.5 µM (active)
same,Potency,[4],8.41 µM (active)
same,Potency,[2],inactive
Nc1ccc(Sc2ccc(N)cc2)cc1,Potency,[4],62.9 µM (active)
same,Potency,[2],inactive
Clc1ccc(C(c2ccccc2Cl)C(Cl)(Cl)Cl)cc1 (stereo not given),Potency,[1],45.1 µM (active)
same,Potency,[2],inactive
same,Potency,[3],inactive
[Hg+2].[I-].[I-],Potency,[1],1.22 µM (active)
same,Potency,[2],21.9 µM (active)
same,Potency,[3],54.5 µM (active)
[CH3][Hg][Cl],Potency,[2],inactive
same,Potency,[6],inactive
same,Potency,[3],inactive
same,Potency,[7],inactive
CCC(C)(C)C(=O)OC1=C(c2ccc(Cl)cc2Cl)C(=O)OC12CCCCC2,Potency,[2],inactive
same,Potency,[8],inactive
same,Potency,[6],inactive
same,Potency,[3],inactive
same,Potency,[7],inactive
COC(=O)N(C(=O)N1CO[C@@]2(C(=O)OC)Cc3cc(Cl)ccc3C2=N1)c1ccc(OC(F)(F)F)cc1,Potency,[1],14.8 µM (active)
same,Potency,[4],9.36 µM (active)
same,Potency,[2],inactive
same,Potency,[5],6.69 µM (active)
same,Potency,[6],inactive
same,Potency,[3],inactive
same,Potency,[7],23.5 µM (active)
